# TRPML1 blocker: human mucolipin-1 channel inhibition. TRPML1-inducible cells, Ca2+ dye fluorescence, FDSS; stronger effect = lower value; inhibition of EC80 agonist-evoked calcium signal. activity change, negative = inhibition, % (test concentration not listed). 390,000 tested, 0.02% active; in the data active = activity change below about -50%; inconclusive = between about -30% and that limit;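 note: stimulus is agonist 54-4 at its EC80 concentration; % is set by controls: 0 for no effect and ±100 for the full control effect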
# Target sequence (Q9GZU1 whole entry, looked up): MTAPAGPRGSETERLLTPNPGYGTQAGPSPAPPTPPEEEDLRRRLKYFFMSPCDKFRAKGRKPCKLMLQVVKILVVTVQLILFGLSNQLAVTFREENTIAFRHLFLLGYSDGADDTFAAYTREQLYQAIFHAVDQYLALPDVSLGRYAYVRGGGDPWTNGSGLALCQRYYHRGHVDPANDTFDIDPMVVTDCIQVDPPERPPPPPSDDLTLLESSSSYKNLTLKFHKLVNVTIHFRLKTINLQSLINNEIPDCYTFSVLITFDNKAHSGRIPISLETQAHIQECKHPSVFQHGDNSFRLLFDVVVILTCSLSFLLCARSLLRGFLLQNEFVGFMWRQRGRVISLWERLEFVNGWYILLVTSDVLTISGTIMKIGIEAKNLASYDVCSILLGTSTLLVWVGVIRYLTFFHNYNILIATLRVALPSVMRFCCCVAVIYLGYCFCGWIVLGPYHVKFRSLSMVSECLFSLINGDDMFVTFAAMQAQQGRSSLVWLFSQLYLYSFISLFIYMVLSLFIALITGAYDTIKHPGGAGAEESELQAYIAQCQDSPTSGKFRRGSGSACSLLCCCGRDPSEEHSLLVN
#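 Tet-induced TRPML1-DL cells loaded with Ca8 no-wash calcium dye were read kinetically on FDSS. Compound addition was followed by EC80 agonist 54-4 (4 uM final); inhibition was read over 110 s.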
# PTAP TSG101 blk: blocks PTAP/TSG101 interaction to inhibit HIV-1 budding; AID 493005; Fluorescence polarization, FITC-PTAP peptide / Tsg101 binding; Q99816; 340,000 tested, under 10 active; Potency, µM (doses to about 115 µM), without a hit: at the top dose activity change, negative = inhibition, most hits filed as inhibitors; active = well fitted inhibition curve with a large enough effect in the main read-out, with a control signal flat, not every such curve was filed as active; inconclusive = small, poorly fitted or top-dose-only effect, or effect the other way, or a change in a side signal; inactive = no such curve, though single readings can be large or run the other way; note: potency is the fitted concentration of half-maximal effect; % of control where 0% means no effect
#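 FP read-out: FITC-PTAP peptide, 50 nM final, binding Tsg101 binding domain, 10 uM final; 20 min, r.t.; 10 mM HEPES pH 7.5, 0.15 M NaCl, 0.01% Tween 20, 3 mM EDTA, 0.1 mM TCEP.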
# Glioma ERSR ind: induces the endoplasmic reticulum stress response in human glioma cells | U87-MG GRP78 promoter luciferase reporter, 16 h | Potency, µM, for the others: at the top dose activation, usual class: activators | 420,000 tested, 0.02% active; active = well fitted activation curve with a large enough effect; inconclusive = small, poorly fitted or top-dose-only effect; inactive = no such curve, though single readings can be large or run the other way; note: potency is the fitted concentration of half-maximal effect; series mostly up to about 76 µM; % of control where 0% means no effect; nearly all actives have a fitted effect of over 35% in size
#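 ERSR induction read as luciferase luminescence (Bright-Glo, 10 min at room temperature) in stably transfected human U87-MG glioma cells exposed to compounds for 16 h, using GRP78 as sensor.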
# TRPML1 agonist: agonists of human TRPML1 channel; Q9GZU1; TRPML1-expressing cells, Ca2+ dye fluorescence, FDSS; activation, % (no concentration beside the values); 410,000 tested, 0.12% active; AID 624414; in the data active = activation above about 50%; inconclusive = mostly about 30% to 49%; note: 0% is about no effect
#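 Tetracycline-induced TRPML1-DL cells are seeded and incubated overnight before loading with a no-wash Ca2+ dye and quencher. Agonist activity is taken from the 110 s fluorescence read following compound pin-transfer on an FDSS, before EC80 54-4 challenge.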
# KCNH2 3.1 inh: KCNH2 3.1 (human) potassium channel inhibition; 340,000 tested, 0.95% active; U2OS KCNH2 3.1, thallium flux FluxOr; stronger effect = lower value; activity change, % (tested at about 1.8 µM);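 active = maximum activity change below -70%; inconclusive = maximum activity change from -70% to -50%; inactive = maximum activity change above -50%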;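 note: thallium influx rate constant from kinetic fluorescence after stimulation buffer; % is set by controls: 0 for no effect and ±100 for the full control effect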
#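 We transduce U2OS cells with the mutant 3.1 virus, culture them overnight, load FluxOr with Red40 quencher for 45 min, then add stimulation buffer and read kinetically for 2 min to derive a normalized rate constant.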
# hERG WT inh: KCNH2 (human, wildtype) channel inhibition; activity change, % at 1.84 µM; Q12809; U2OS, BacMam KCNH2, thallium flux FluxOr; stronger effect = lower value; 340,000 tested, 0.37% active;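 active = maximum activity change below -70%; inconclusive = maximum activity change between -70% and -50%; inactive = maximum activity change above -50%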; note: % is set by controls: 0 for no effect and ±100 for the full control effect
#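 U2OS cells were transduced with wild-type KCNH2 virus (2.03 x 10^8 / mL) for 4 h at room temperature, then cultured overnight at 37 C. Thallium flux was read with FluxOr dye. Rate constants were normalized to DMSO controls.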
# * hit, by the source's call; ? = inconclusive; / = not tested or not shown; + = active, no number. Most compounds without a hit are left out; they make up all but 1% or so of the library.
SMILES,TRPML1 blocker,PTAP TSG101 blk,Glioma ERSR ind,TRPML1 agonist,KCNH2 3.1 inh,hERG WT inh
Cc1ccc(S(=O)(=O)CC(CN2CCOCC2)N2CCOCC2)cc1 (stereo not drawn),-5,-1%,-2%,2,3,-3
O=C(c1ccccc1F)N1CCN(c2ccc([N+](=O)[O-])c3ncccc23)CC1,18,0%,-2%,0,-2,26
Cc1cnc(-n2ncc(C(=O)NCC(C)(C)N3CCOCC3)c2C)nc1-c1cccs1,/,/,-5%,/,/,/
CCCN1CCC(=O)N(C(CSc2ccc(OC)cc2)c2ccccc2)CC1 (stereo not drawn),-6,/,-1%,0,/,/
CCCOc1ccc(C(=O)NC(=S)NNC(=O)c2c(-c3ccccc3)noc2C)cc1,39,3%,?,65*,17,-10
CCCCOP(=O)(OCCCC)C1(NS(=O)(=O)c2ccccc2)C=CC(=O)c2ccccc21 (stereo not drawn),10,-11%,1%,1,-82*,-12
Cc1ccc(Nc2nc(N)nc(CSc3nc4ccccc4s3)n2)cc1,37,?,-1%,1,-72*,-3
Cc1cc(C)c2nccc(/C=C/c3ccc(N(C)C)cc3)c2c1,/,/,-4%,15,/,/
CCOc1ccc(C(=O)N2CCN(c3ccccc3)CC2)cc1OCC,-4,-4%,-1%,1,-4,10
CN(CC1CCCN(CCc2ccc(Cl)cc2)C1)C(=O)c1ccco1 (stereo not drawn),-7,0%,-3%,-1,-79*,-37
CC(NC(=O)c1cccnc1)C(c1cccs1)N1CCN(C)CC1 (stereo not drawn),-5,-1%,-1%,0,-6,3
Cc1ccc(S(=O)(=O)N2CCN(CC(=O)N/N=C/C=C/c3ccccc3)CC2)cc1,13,-1%,-4%,2,-75*,-5
O=C(CCCc1ccccc1)Nc1ccnn1C1CCN(Cc2ccc(Cl)cc2)CC1,2,-5%,-3%,0,-103*,-18
Cc1ccccc1NC(=O)CN1C(=O)NC2(CCCCC2)C1=O,-6,-3%,-3%,1,-25,4
CC(C)(C)n1ncc2c(=O)n(Cc3c(F)ccc(F)c3Cl)cnc21,-5,/,-4%,3,/,/
FC(F)(F)c1ccc2c(c1)[nH]c(=S)n2C1CC1,68,0%,0%,2,-201*,-162*
O=C(NCCc1ccncc1)Nc1ccccc1,6,-2%,-1%,1,5,4
COC(=O)c1c(OCC2CCCN(C)C2)cc(=O)n2c1CCN(Cc1ccc(OC)c(O)c1)CC2 (stereo not drawn),/,/,-7%,/,/,/
O=C(c1cccnc1)N1CCN(c2ccc([N+](=O)[O-])cc2Cl)CC1,-2,-1%,-4%,0,-120*,9
COc1cccc(/C=N/Nc2nn3cnnc3c3ccccc23)c1O,-2,-4%,-4%,-1,1,5
CCOC(=O)C1(CCOc2ccccc2)CCN(Cc2cccc(-n3cccn3)c2)CC1,2,-8%,-5%,3,-98*,/
Cc1sc2ncnc(N3CCCCC3)c2c1C,23,-7%,-4%,2,-8,6
Fc1ccc(N2CCN(C3=Nc4cccc5cccc3c45)CC2)cc1,-13,2%,2%,1,-80*,+
N#Cc1nc(COc2ccc(-c3ccccc3)cc2)oc1NCCCN1CCOCC1,30,-3%,-4%,2,?,14
Cc1nn(C)c(C)c1N1C(=O)c2cccc3c(N)ccc(c23)C1=O,-11,?,-1%,94*,-5,-19
SMILES,TRPML1 blocker,PTAP TSG101 blk,Glioma ERSR ind,TRPML1 agonist,KCNH2 3.1 inh,hERG WT inh
O[C@@H](CNC[C@H](O)[C@H]1CCc2cc(F)ccc2O1)[C@@H]1CCc2cc(F)ccc2O1,/,/,-10%,/,/,/
COc1cc(N(C)C)cc(CN(C)CCc2ccc([N+](=O)[O-])cc2)c1O,/,/,-3%,/,/,/
Cc1cccc(NS(=O)(=O)c2ccc(C(=O)NCC3(N4CCCCC4)CCCCC3)cc2)c1C,-9,-5%,-5%,1,-78*,8
CCOC(=O)/C(=C\c1ccc(Cl)cc1)c1nc2sc(C)c(C)c2c(=O)[nH]1,-17,-1%,?,0,2,5
COc1ccc(-c2c(-c3ccsc3)oc(=O)c3cc(OC)c(OC)cc23)cc1,4,-4%,9%,2,20,-8
Cc1cc(C)nc(N2CCC(C(=O)NCc3ccccc3F)CC2)n1,4,-1%,-1%,0,-12,0
COc1ccc(CCNC(=O)C2CCC(=O)N(CC3CCCCC3)C2)cc1 (stereo not drawn),11,2%,2%,0,7,12
O=C1N(Cc2cccc(Cl)c2)C[C@@H]2C[C@@H](c3cccn3-c3nccs3)N3CCC[C@@]123,31,-4%,-7%,1,-86*,13
O=C(CSc1nc2ccccc2c(=O)n1Cc1ccc(F)cc1)NCc1cccs1,19,-2%,-1%,1,-95*,-26
Cc1ccc(S(=O)(=O)N2CCN(c3ccc(C(F)(F)F)cc3[N+](=O)[O-])CC2)cc1,8,0%,-2%,-1,-15,-1
O=C(CSc1nnc(SCc2ccccc2)s1)NNC(=S)Nc1ccccc1,-9,-3%,-7%,0,-1,-85*
Cc1cc(C)nc(/N=C(\N)Nc2ccc(OCc3ccccc3)cc2)n1,5,-4%,7%,81*,-80*,18
COc1ccc(CN2CCC(n3nccc3NC(=O)CCc3ccccc3)CC2)c(C)c1C,5,-4%,-3%,-1,-81*,0
OCCC1CN(Cc2cccn2-c2ncccn2)CCN1Cc1ccccc1 (stereo not drawn),19,-14%,-3%,0,-36,58
CCOn1c(=O)c(-c2ccc(Cl)cc2)[n+]([O-])c2ccccc21,39,-11%,-4%,2,-6,-9
C=CC[C@@H](CC(=O)N[C@@H](CO)Cc1ccccc1)C(=O)N[C@H](COC(=O)[C@@H](CC=C)Cc1ccc(F)cc1)Cc1c[nH]c2ccccc12,7,-6%,-2%,-1,-6,7
Cc1ccc(NC(=O)c2ncn(CCCNCCCN(C)C)n2)cc1C,7,0%,-2%,-1,10,-10
COc1ccccc1C1CCN(Cc2ccc(C)cc2)CC1,7,-4%,-6%,-1,-84*,39
CCOc1ccc(N2CC(C(=O)Nc3ccc(N4CCOCC4)cc3)CC2=O)cc1 (stereo not drawn),79,-1%,-1%,0,14,-104*
Cn1c(-c2ccncc2)nc2cc(C(=O)N[C@H]3CCCCNC3=O)cc(NC(=O)C3CCC3)c21,/,/,-3%,/,/,/

# Bioassay records from PubChem BioAssay.
